Experimental data reported in the supplement of paper PMC10515830.
Counter-ions that a name gives are not always drawn.

How the values were obtained:
Details in all cases: 10 µM; exposure time 6 h
[1] = system: Danio rerio larvae (5 dpf); assay: difference in excitability vs DMSO (percentage points); higher = more excitable than DMSO
In short: (§1)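 Wild-type 5 dpf zebrafish larvae in 96-well plates were given 100 µL egg water containing library compound at 10 µM final for 6 h. After 3 h of exposure, plates at 28.5 ℃ were photographed every 6 s during a 3-h programme of moving lines and 100 ms, 400Hz tones. Z-LaP Tracker (a DeepLabCut model) quantified each behaviour, averaged over 48 larvae per compound. Values are the compound mean minus the DMSO-vehicle control, in percentage points.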

[2] = system: Danio rerio larvae (5 dpf); assay: difference in startle response vs DMSO (percentage points); higher = stronger startle than DMSO
In short: as §1

[3] = system: Danio rerio larvae (5 dpf); assay: difference in activity during first hour vs DMSO (percentage points); higher = more activity than DMSO
In short: as §1

[4] = system: Danio rerio larvae (5 dpf); assay: difference in habituation to acoustic stimuli vs DMSO (percentage points); higher = more habituation than DMSO
In short: as §1

[5] = system: Danio rerio larvae (5 dpf); assay: difference in combined optomotor response to red, green and blue moving lines vs DMSO (percentage points); higher = stronger optomotor response than DMSO
In short: as §1

## CC(Oc1c(Cl)cccc1Cl)C1=NCCN1 (stereo not given) [Lofexidine (hydrochloride)]
[1]
  difference in excitability: 5.84
[2]
  difference in startle response: 4.45
[3]
  difference in activity during first hour: 2.08
[4]
  difference in habituation to acoustic stimuli: 0.884
[5]
  difference: 10.9

## CN(C)c1nc(N(C)C)nc(N(C)C)n1 [Altretamine]
[1]
  difference in excitability: -0.899
[2]
  difference in startle response: -2.53
[3]
  difference in activity during first hour: -6.9
[4]
  difference in habituation to acoustic stimuli: -1.7
[5]
  difference: 0.893

## Nc1ncn([C@H]2C[C@H](O)[C@@H](CO)O2)c(=O)n1 [Decitabine]
[1]
  difference in excitability: -2.79
[2]
  difference in startle response: -4.56
[3]
  difference in activity during first hour: -0.853
[4]
  difference in habituation to acoustic stimuli: 0.137
[5]
  difference: 4.38

## NC[C@@H](O)c1ccc(O)c(O)c1 [L-(-)-Norepinephrine (bitartrate hydrate)]
[1]
  difference in excitability: 5.69
[2]
  difference in startle response: -4.59
[3]
  difference in activity during first hour: 23
[4]
  difference in habituation to acoustic stimuli: -6.22
[5]
  difference: 6.76

## O=c1[nH]cnc2c1ncn2[C@H]1CC[C@@H](CO)O1 [Didanosine]
[1]
  difference in excitability: 1.69
[2]
  difference in startle response: -3.05
[3]
  difference in activity during first hour: 4.04
[4]
  difference in habituation to acoustic stimuli: -1.02
[5]
  difference: 4.2

## CN(C)CCOC(c1ccccc1)c1ccccc1 [Diphenhydramine (hydrochloride)]
[1]
  difference in excitability: -0.341
[2]
  difference in startle response: 0.108
[3]
  difference in activity during first hour: -10.6
[4]
  difference in habituation to acoustic stimuli: -3.37
[5]
  difference: 3.89

## C[C@@](Cc1ccc(O)c(O)c1)(NN)C(=O)O [Carbidopa (hydrate)]
[1]
  difference in excitability: 5.76
[2]
  difference in startle response: 3.77
[3]
  difference in activity during first hour: 4.48
[4]
  difference in habituation to acoustic stimuli: -7.23
[5]
  difference: 6.07

## CC=CC1=C(C(=O)O)N2C(=O)[C@@H](NC(=O)[C@H](N)c3ccc(O)cc3)[C@H]2SC1 [Cefprozil]
[1]
  difference in excitability: 11.3
[2]
  difference in startle response: -8.07
[3]
  difference in activity during first hour: 1.23
[4]
  difference in habituation to acoustic stimuli: 4.8
[5]
  difference: -4.03

## Oc1c(Cl)cc(Cl)c(Cl)c1Cc1c(O)c(Cl)cc(Cl)c1Cl [Hexachlorophene]
[1]
  difference in excitability: 8.13
[2]
  difference in startle response: -9.45
[3]
  difference in activity during first hour: -18.6
[4]
  difference in habituation to acoustic stimuli: -9.66
[5]
  difference: -15.6

## C1N2CN3CN1CN(C2)C3 [Methenamine Hippurate]
[1]
  difference in excitability: 0.76
[2]
  difference in startle response: 5.89
[3]
  difference in activity during first hour: -3.94
[4]
  difference in habituation to acoustic stimuli: 9.62
[5]
  difference: 2.94

## Cc1cn([C@H]2C[C@H](N=[N+]=[N-])[C@@H](CO)O2)c(=O)[nH]c1=O [Zidovudine]
[1]
  difference in excitability: 4.38
[2]
  difference in startle response: -2.12
[3]
  difference in activity during first hour: 0.0973
[4]
  difference in habituation to acoustic stimuli: 1.67
[5]
  difference: 6.8

## CC(C(=O)O)c1ccc(-c2ccccc2)c(F)c1 (racemic) [(±)-Flurbiprofen]
[1]
  difference in excitability: 17.6
[2]
  difference in startle response: -8.24
[3]
  difference in activity during first hour: 15
[4]
  difference in habituation to acoustic stimuli: -6.69
[5]
  difference: -3.74

## Nc1[nH]c(=O)ncc1F [5-Fluorocytosine]
[1]
  difference in excitability: 0.317
[2]
  difference in startle response: 1.12
[3]
  difference in activity during first hour: -10.7
[4]
  difference in habituation to acoustic stimuli: -2.78
[5]
  difference: 2.67

## CC(C)C[C@H](NC(=O)CNC(=O)c1cc(Cl)ccc1Cl)B1OC(=O)C(CC(=O)O)(CC(=O)O)O1
[1]
  difference in excitability: -1.67
[2]
  difference in startle response: 1.83
[3]
  difference in activity during first hour: 2.45
[4]
  difference in habituation to acoustic stimuli: 4.21
[5]
  difference: 5.88

## COc1ccc2c(O[C@@H]3C[C@H]4C(=O)N[C@]5(C(=O)NS(=O)(=O)C6CC6)C[C@H]5/C=C\CCCCN(C)C(=O)[C@@H]4C3)cc(-c3nc(C(C)C)cs3)nc2c1C [Simeprevir (sodium salt)]
[1]
  difference in excitability: 13.8
[2]
  difference in startle response: -3.43
[3]
  difference in activity during first hour: 25.2
[4]
  difference in habituation to acoustic stimuli: 3.8
[5]
  difference: 8.38

## c1cnc2cc3c(cc2n1)[C@@H]1CNC[C@H]3C1 [Varenicline (tartrate)]
[1]
  difference in excitability: 0.228
[2]
  difference in startle response: 1.55
[3]
  difference in activity during first hour: 3.08
[4]
  difference in habituation to acoustic stimuli: 5.66
[5]
  difference: -2.67

## Clc1ccc2c(c1)CCc1cccnc1C2=C1CCNCC1 [Desloratadine]
[1]
  difference in excitability: 10.4
[2]
  difference in startle response: 3.48
[3]
  difference in activity during first hour: 2.87
[4]
  difference in habituation to acoustic stimuli: -2.42
[5]
  difference: 1.86

## CN(C)CCC[C@@]1(c2ccc(F)cc2)OCc2cc(C#N)ccc21 [Escitalopram]
[1]
  difference in excitability: 12.5
[2]
  difference in startle response: -1.37
[3]
  difference in activity during first hour: -18.9
[4]
  difference in habituation to acoustic stimuli: 1.61
[5]
  difference: 1.8
